Measurements from PubChem BioAssay AID1851 (National Center for Advancing Translational Sciences (NCATS), 2009).
Out of some 16,000 compounds screened, about 4,000 (25%) were called active. Roughly 26% stayed inconclusive and do not appear here. Not all results are given here. A number with no mark means an inactive call. Calls come from the whole dose curve; as a rule, active = well fitted curve in the direction sought with a large enough effect; inconclusive = small, poorly fitted or top-dose-only effect, or effect the other way; inactive = no such curve, though single readings can be large or run the other way.

These compounds were tested against Cytochrome P450 2C9 (Homo sapiens) (UniProt P11712) (assay: Cytochrome panel assay with activity outcomes). Conditions: recombinant CYP, pro-luciferin dealkylation, luminescence, p450-cyp2c9; series mostly up to 57.1 µM; activity, negative = inhibition: at the top concentration.
% is set by controls: 0 for no effect and ±100 for the full control effect.

Chain of Cytochrome P450 2C9 (Homo sapiens) (P11712 whole entry, looked up): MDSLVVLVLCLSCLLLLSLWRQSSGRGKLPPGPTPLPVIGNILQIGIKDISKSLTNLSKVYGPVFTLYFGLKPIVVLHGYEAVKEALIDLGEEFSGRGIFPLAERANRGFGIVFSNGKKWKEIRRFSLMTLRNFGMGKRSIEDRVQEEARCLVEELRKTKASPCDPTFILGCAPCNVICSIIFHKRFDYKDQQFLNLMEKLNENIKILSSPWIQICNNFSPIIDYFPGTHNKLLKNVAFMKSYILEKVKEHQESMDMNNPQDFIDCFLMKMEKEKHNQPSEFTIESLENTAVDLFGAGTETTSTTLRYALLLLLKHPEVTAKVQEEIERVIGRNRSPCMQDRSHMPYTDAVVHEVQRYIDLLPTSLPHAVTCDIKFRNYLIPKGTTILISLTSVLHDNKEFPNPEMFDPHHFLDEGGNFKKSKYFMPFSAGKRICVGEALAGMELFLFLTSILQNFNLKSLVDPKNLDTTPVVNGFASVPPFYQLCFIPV

| SMILES | activity, negative = inhibition | AC50 |
| --- | --- | --- |
| C=CCN(CC=C)CC(O)Cn1c2ccccc2c2ccccc21 (stereo not drawn) |  | 14.1 µM (active) |
| COc1ccc(CNc2ccnc(-c3ccc4c(c3)OCO4)n2)c(OC)c1 | -25.6% [at 2.29 µM] |  |
| CCCCNCCOCCSc1ccc(Cl)cc1 | -16.8% |  |
| O=S(Cc1ccc(Br)cc1)Cc1nnc(SCc2ccc(Cl)cc2)n1-c1ccccc1 (stereo not drawn) |  | 10 µM (active) |
| CCS(=O)(=O)N1CCC(C(=O)NCc2ccco2)CC1 | -2.6% |  |
| COc1cc2nc3c(c([Si](C)(C)C(C)(C)C)c2cc1OC)Cn1c-3cccc1=O |  | 15.8 µM (active) |
| Cc1[nH]c(N)nc(=S)c1CCC(=O)O | 2.61% [at 11.4 µM] |  |
| CCOC(=O)c1[nH]c(COC(=O)CCOc2ccccc2OC)c(C(=O)OCC)c1C |  | 4.47 µM (active) |
| CC(C)[C@H](CO)Nc1nc(Nc2cc(N)cc(Cl)c2)c2ncn(C(C)C)c2n1 |  | 20 µM (active) |
| Cc1cc(C)n(-c2nc3c(c(=O)[nH]c(=O)n3C)n2CC(C)C)n1 | -2.02% |  |
| CC1CCCC(C)N1CC(O)COCC1COc2ccccc2O1 (stereo not drawn) | -11.1% |  |
| Cc1cc2nc([C@H](C)C(=O)c3ccc(Cl)cc3)c(=O)[nH]c2cc1C | -26.4% [at 11.4 µM] |  |
| CN(C)Cc1ccccc1-c1cc(NCc2ccccc2)ncn1 | -1.3% [at 2.29 µM] |  |
| CCCC(=O)Nc1nnc(SCC(=O)NCc2cccs2)s1 | -19.5% |  |
| CCCc1nnc(NC(=O)CCC(=O)N2CCN(c3ccccn3)CC2)s1 |  | inactive |
| CCCCCOc1ccc(C(=O)NCC2(c3ccccc3)CCOCC2)cc1 |  | 2.82 µM (active) |
| Cc1nnsc1SC(C)C(=O)O (stereo not drawn) | -4.21% |  |
| CN1CCN(CC(=O)N2c3ccccc3Sc3cc4ccccc4cc32)CC1 | 5.77% [at 11.4 µM] |  |
| Nc1ccc(CCNc2ncnc3c2ncn3[C@@H]2O[C@@H](CO)[C@H](O)[C@@H]2O)cc1 | -10.3% |  |
| CCNc1ncc2nc(-c3ccc(F)cc3)c(=O)n(-c3ccccc3)c2n1 | 14% |  |
| N#Cc1c(-c2ccc3c(c2)OCO3)ccn2nc(-c3cccc(C(F)(F)F)c3)nc12 | 6.23% |  |

| SMILES | activity, negative = inhibition | AC50 |
| --- | --- | --- |
| Cc1ccccc1NC1=C(C(=O)c2ccccc2)N(C)S(=O)(=O)c2ccccc21 |  | 3.55 µM (active) |
| NN(CC(=O)O)CC(=O)O | 17.7% [at 11.4 µM] |  |
| CCCC(=O)N1CCN(c2ccc(NC(=O)c3ccc(OCC)c([N+](=O)[O-])c3)cc2)CC1 | -21.6% |  |
| COC(=O)[C@@H]1[C@@H]2C[C@H]3c4[nH]c5cc(OC)ccc5c4CCN3C[C@@H]2C[C@H](OC(=O)c2cc(OC)c(OC)c(OC)c2)[C@H]1OC | -7.98% [at 25.6 µM] |  |
| O=S1(=O)N[C@H]2CC[C@@H]3NS(=O)(=O)N[C@H]4CC[C@H](N1)N4S(=O)(=O)N23 | -6.3% [at 11.4 µM] |  |
| Cn1cc([N+](=O)[O-])c(C(=O)Nc2cc(Oc3cccnc3)cc([N+](=O)[O-])c2)n1 |  | 5.62 µM (active) |
| CN(C)c1ncc2nc(-c3ccc(F)cc3)c(=O)n(CCc3ccccc3)c2n1 | -21.6% |  |
| Cn1c(=O)c(-c2ccccc2)nc2cncnc21 | 5.36% |  |
| CCOC(=O)c1ccc(N)cc1 | -13.8% [at 25.6 µM] |  |
| Cc1ccc(S(=O)(=O)Nc2nc3ccccc3nc2N2CCc3ccccc3C2)cc1 |  | 0.251 µM (active) |
| CCOc1ccc(Cc2nccc3cc(OCC)c(OCC)cc23)cc1OCC |  | 3.98 µM (active) |
| N#Cc1c2n(c3c(=S)nc[nH]c13)CCCCC2 |  | 17.8 µM (active) |
| CCOc1cc(S(=O)(=O)N(Cc2ccccc2)Cc2ccccc2)c(OCC)cc1-n1cnnn1 |  | 7.94 µM (active) |
| CC(C)n1nnc2ccccc2c1=O | -24.8% |  |
| COc1cccc(NC(=O)c2oc3ccccc3c2NC(=O)c2ccc3c(c2)OCO3)c1 |  | 3.55 µM (active) |
| CC(C)NC(=O)c1ccc2c(=O)n(Cc3ccco3)c(=S)[nH]c2c1 | -9.15% |  |
| CCNc1ncc2ncc(=O)n(Cc3ccc(F)cc3)c2n1 |  | 20 µM (active) |
| COc1cc(O)oc1C=Nc1ccc(Cl)cc1 |  | 22.4 µM (active) |
| NC(N)=N/N=C\c1ccc(C2CCNCC2)cc1 | 2.7% [at 11.4 µM] |  |
| NC(=O)C1CCN(C(=O)CN2C(=O)c3ccccc3S2(=O)=O)CC1 | 1.61% |  |
| CCc1cc2c(=O)c(-c3cnn(-c4ccccc4)c3)coc2c(CN2CCOCC2)c1O |  | 2.51 µM (active) |

| SMILES | activity, negative = inhibition | AC50 |
| --- | --- | --- |
| CCOC(=O)N/N=C1/C[C@@H](O)[C@@H](O)[C@@H]2[C@@H]3C(=O)N(Cc4ccc5c(c4)OCO5)C(=O)[C@H]3CC[C@@H]12 | 1.72% [at 11.4 µM] |  |
| CC(=O)OC[C@@H]1O[C@@H](O/N=C2/C[C@@H](O)[C@@H](O)[C@@H]3[C@H]4C(=O)N(c5ccc(F)cc5F)C(=O)[C@@H]4CC[C@H]23)[C@H](OC(C)=O)[C@H](OC(C)=O)[C@@H]1OC(C)=O | 29.1% [at 11.4 µM] |  |
| O=S(=O)(c1cccc2cnccc12)N1CCNCC1 | -17.9% |  |
| N#CC(=C(/N)Sc1ccccc1N)/C(C#N)=C(/N)Sc1ccccc1N | 3.74% |  |
| O=C(Cc1ccccc1)Nc1nc2ccc(Cl)cc2c2nc(-c3ccco3)nn12 |  | 3.16 µM (active) |
| CCCN=Cc1c(CCC)[nH]n(-c2nc3ccccc3s2)c1=O |  | 10 µM (active) |
| CN(C)CCOC(=O)C1(c2ccccc2)CCOCC1 | -19.5% |  |
| Cc1c(NC(=O)CSc2nnnn2C)c(=O)n(-c2ccccc2)n1C | -39% |  |
| COC(=O)C/C=C\[C@H](C)[C@H](CO)NS(=O)(=O)c1ccc(C)cc1 | 0.902% [at 11.4 µM] |  |
| c1ccc(-c2nc(N3CCCCCC3)nc(-n3ccnc3)n2)cc1 |  | 5.01 µM (active) |
| Cn1cccc1C(=O)N1CCC2(CC1)CCN(c1ccccc1)CC2 | 10.5% |  |
| O=C(OCC1CC(c2ccccc2)=NO1)c1ccc(Cl)cc1 (stereo not drawn) | -26.7% |  |
| CN(C)C(=O)c1ccc(-c2ccc3ncnc(NCc4ccccc4)c3c2)cc1 | 13.4% [at 2.29 µM] |  |
| CN(C)CCC=C1c2ccccc2CCc2ccccc21 | -10.9% |  |
| CCOC(=O)C1=C(CSc2nc3ccccc3s2)NC(=O)NC1c1cc(C)ccc1C (stereo not drawn) |  | 3.55 µM (active) |
| Cc1ccccc1-c1cncnc1NCc1ccccc1 | -7.47% [at 2.29 µM] |  |
| O=C(O)[C@H]([C@H]1NCCS1)N1Cc2ccccc2C1 | 1.08% [at 11.4 µM] |  |
| CC1(C)CC(=O)C(CCCN2C(=O)c3ccccc3C2=O)C(=O)C1 |  | 17.8 µM (active) |
| COCCn1c(=S)[nH]c2cc(C(=O)NC(C)C)ccc2c1=O | -4.45% |  |
| COc1ccc(COC(=O)N/N=C2/C[C@@H](O)[C@@H](O)[C@@H]3[C@@H]4C(=O)N(c5cccc(Oc6ccccc6)c5)C(=O)[C@H]4CC[C@@H]23)cc1 | -7.36% [at 11.4 µM] |  |
| Cc1ccc(NC(=O)c2c(C(F)(F)F)nn(C)c2SCc2cccc(C(F)(F)F)c2)cc1C |  | 0.891 µM (active) |
